# Measurements from article PMC11062922 (Nature Chemical Biology, 2023).
# Like-named read-outs stand apart in the source and are kept apart here.
# Key:
# AAK1 = system: AAK1; set-up: species or system human, MV4-11 + K-562 + COLO205 + SK-N-BE2 + OVCAR-8; settings: read-out: apparent Kd, n = 1
# BMP2K = system: BMP2K; set-up: species or system human, MV4-11 + K-562 + COLO205 + SK-N-BE2 + OVCAR-8; settings: read-out: apparent Kd, n = 1
# FLT4 = system: FLT4; set-up: species or system human, MV4-11 + K-562 + COLO205 + SK-N-BE2 + OVCAR-8; settings: read-out: apparent Kd, compound concentrations: 100 nM and 1000 nM (sheet 'Samples'), n = 1
# GSK3A = system: GSK3A; set-up: species or system human, MV4-11 + K-562 + COLO205 + SK-N-BE2 + OVCAR-8; settings: read-out: apparent Kd, n = 1
# GSK3B = system: GSK3B; set-up: species or system human, MV4-11 + K-562 + COLO205 + SK-N-BE2 + OVCAR-8; settings: read-out: apparent Kd, compound concentrations: 100 nM and 1000 nM (sheet 'Samples'), n = 1
# NUAK1 = system: NUAK1; set-up: species or system human, MV4-11 + K-562 + COLO205 + SK-N-BE2 + OVCAR-8; settings: read-out: apparent Kd, compound concentrations: 100 nM and 1000 nM (sheet 'Samples'), n = 1
# Q6ZSR9 = Q6ZSR9 (human, UniProt Q6ZSR9); set-up: species or system MV4-11 + K-562 + COLO205 + SK-N-BE2 + OVCAR-8; settings: read-out: apparent Kd, n = 1
# Sequence of Q6ZSR9 (Q6ZSR9 whole entry, looked up): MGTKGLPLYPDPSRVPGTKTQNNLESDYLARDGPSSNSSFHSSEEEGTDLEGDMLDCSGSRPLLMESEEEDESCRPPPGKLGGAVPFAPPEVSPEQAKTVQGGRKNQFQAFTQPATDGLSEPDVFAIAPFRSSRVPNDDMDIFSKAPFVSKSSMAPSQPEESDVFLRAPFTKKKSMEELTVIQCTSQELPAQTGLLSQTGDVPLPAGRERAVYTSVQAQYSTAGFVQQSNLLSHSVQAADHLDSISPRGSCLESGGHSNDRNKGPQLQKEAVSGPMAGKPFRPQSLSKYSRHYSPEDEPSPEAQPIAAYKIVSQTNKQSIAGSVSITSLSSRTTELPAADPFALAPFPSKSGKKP
# CLK1 = system: CLK1; set-up: species or system human, MV4-11 + K-562 + COLO205 + SK-N-BE2 + OVCAR-8; settings: read-out: apparent Kd, n = 1
# CLK4 = system: CLK4; set-up: species or system human, MV4-11 + K-562 + COLO205 + SK-N-BE2 + OVCAR-8; settings: read-out: apparent Kd, n = 1
# CSNK2A1;CSNK2A3 = system: CSNK2A1;CSNK2A3; set-up: species or system human, MV4-11 + K-562 + COLO205 + SK-N-BE2 + OVCAR-8; settings: read-out: apparent Kd, n = 1
# CSNK2A2 = system: CSNK2A2; set-up: species or system human, MV4-11 + K-562 + COLO205 + SK-N-BE2 + OVCAR-8; settings: read-out: apparent Kd, n = 1
# PKN1 = system: PKN1; set-up: species or system human, MV4-11 + K-562 + COLO205 + SK-N-BE2 + OVCAR-8; settings: read-out: apparent Kd; compound concentrations:100 nM and 1000 nM (sheet 'Samples'); n = 1
# PKN3 = system: PKN3; set-up: species or system human, MV4-11 + K-562 + COLO205 + SK-N-BE2 + OVCAR-8; settings: read-out: apparent Kd; compound concentrations:100 nM and 1000 nM (sheet 'Samples'); n = 1
# GAK = system: GAK; set-up: species or system human, MV4-11 + K-562 + COLO205 + SK-N-BE2 + OVCAR-8; settings: read-out: apparent Kd, compound concentrations: 100 nM and 1000 nM (sheet 'Samples'), n = 1
# MELK = system: MELK; set-up: species or system human, MV4-11 + K-562 + COLO205 + SK-N-BE2 + OVCAR-8; settings: read-out: apparent Kd; compound concentrations: 100 nM and 1000 nM (sheet 'Samples'), CATDS: 0.103385588540624; n = 1
# RET = system: RET; set-up: species or system human, MV4-11 + K-562 + COLO205 + SK-N-BE2 + OVCAR-8; settings: read-out: apparent Kd; compound concentrations: 100 nM and 1000 nM (sheet 'Samples'), CATDS: 0.14057536576690199; n = 1
# [1] = compound concentrations:100 nM and 1000 nM (sheet 'Samples')
structure (smiles),measurement,setting,value
COc1cc[nH]c1/C=C1\C(=O)Nc2ccc([N+](=O)[O-])c(N3CC[C@@H](O)C3)c21 [RO0504985-000],potency estimated from few doses,"AAK1; compound concentrations: 100 nM and 1000 nM (sheet 'Samples'), CATDS: 0.119322014743116",0.0462 µM
same,potency estimated from few doses,"BMP2K; compound concentrations: 100 nM and 1000 nM (sheet 'Samples'), CATDS: 0.146188418361926",0.033 µM
same,potency estimated from few doses,FLT4; CATDS: 3.5350973360848997E-2,1.02 µM
same,potency estimated from few doses,"GSK3A; compound concentrations: 100 nM and 1000 nM (sheet 'Samples'), CATDS: 6.9215882134984696E-2",0.143 µM
same,potency estimated from few doses,GSK3B; CATDS: 8.07850710279054E-2,0.0997 µM
same,potency estimated from few doses,NUAK1; CATDS: 0.113358948941002,0.0506 µM
same,potency estimated from few doses,"Q6ZSR9; compound concentrations: 100 nM and 1000 nM (sheet 'Samples'), CATDS: 0.13185454777653499",0.039 µM
Cl.Cl.NCC(NCc1ccc(-c2ccnc3[nH]ccc23)s1)c1ccccc1.NCC(NCc1ccc(-c2ccnc3[nH]ccc23)s1)c1ccccc1 (centres unmarked) [GSK1321565A],potency estimated from few doses,AAK1; [1],0.82 µM
same,potency estimated from few doses,BMP2K; [1],0.982 µM
same,potency estimated from few doses,Q6ZSR9; [1],0.942 µM
CC(C)(CO)CNC(=O)c1ccc2c(c1)/C(=N/Nc1ccc(S(N)(=O)=O)cc1)C(=O)N2 [GW301784X],potency estimated from few doses,AAK1; [1],1.82 µM
same,potency estimated from few doses,BMP2K; [1],1.84 µM
same,potency estimated from few doses,CLK1; [1],0.878 µM
same,potency estimated from few doses,CLK4; [1],0.612 µM
same,potency estimated from few doses,CSNK2A1;CSNK2A3; [1],0.12 µM
same,potency estimated from few doses,CSNK2A2; [1],0.0643 µM
same,potency estimated from few doses,Q6ZSR9; [1],1.6 µM
NS(=O)(=O)c1cccc(-c2ccc3c(NC(=O)C4CC4)n[nH]c3c2)c1 [SB-741905],potency estimated from few doses,"AAK1; compound concentrations: 100 nM and 1000 nM (sheet 'Samples'), CATDS: 0.126213197239569",1.21 µM
same,potency estimated from few doses,"Q6ZSR9; compound concentrations: 100 nM and 1000 nM (sheet 'Samples'), CATDS: 0.101605627816376",2.41 µM
CCn1c(-c2nonc2N)nc2cncc(C(=O)N3CC[C@H](N)C3)c21.Cl [SB-772077-B],potency estimated from few doses,AAK1; [1],1.7 µM
same,potency estimated from few doses,GSK3A; [1],1.1 µM
same,potency estimated from few doses,PKN1,0.484 µM
same,potency estimated from few doses,PKN3,1.71 µM
same,potency estimated from few doses,Q6ZSR9; [1],1.88 µM
O=C1N=C(NCCc2ccccc2Cl)S/C1=C\c1ccc2ncccc2c1 [RO4498484-000],potency estimated from few doses,"AAK1; compound concentrations: 100 nM and 1000 nM (sheet 'Samples'), CATDS: 7.0672381673146406E-2",1 µM
same,potency estimated from few doses,"CLK1; compound concentrations: 100 nM and 1000 nM (sheet 'Samples'), CATDS: 0.163722912511999",0.151 µM
same,potency estimated from few doses,"CLK4; compound concentrations: 100 nM and 1000 nM (sheet 'Samples'), CATDS: 0.193469538942661",0.114 µM
same,potency estimated from few doses,"CSNK2A1;CSNK2A3; compound concentrations: 100 nM and 1000 nM (sheet 'Samples'), CATDS: 0.166165421111277",0.147 µM
same,potency estimated from few doses,"CSNK2A2; compound concentrations: 100 nM and 1000 nM (sheet 'Samples'), CATDS: 0.20425555691522501",0.105 µM
same,potency estimated from few doses,GAK; CATDS: 6.92626012786898E-2,1.06 µM
same,potency estimated from few doses,"Q6ZSR9; compound concentrations: 100 nM and 1000 nM (sheet 'Samples'), CATDS: 7.2207205601376195E-2",0.937 µM
CNc1nccc(-c2ccc3c(N)n[nH]c3c2)n1 [GSK2206003A],potency estimated from few doses,"AAK1; compound concentrations: 100 nM and 1000 nM (sheet 'Samples'), CATDS: 0.11797009071744601",0.108 µM
same,potency estimated from few doses,"BMP2K; compound concentrations: 100 nM and 1000 nM (sheet 'Samples'), CATDS: 5.7170227951540302E-2",0.897 µM
same,potency estimated from few doses,"CLK1; compound concentrations: 100 nM and 1000 nM (sheet 'Samples'), CATDS: 0.21779714475359599",0.0365 µM
same,potency estimated from few doses,"CLK4; compound concentrations: 100 nM and 1000 nM (sheet 'Samples'), CATDS: 0.18290440862860499",0.048 µM
same,potency estimated from few doses,MELK,0.145 µM
same,potency estimated from few doses,"Q6ZSR9; compound concentrations: 100 nM and 1000 nM (sheet 'Samples'), CATDS: 0.14345562945172299",0.0731 µM
same,potency estimated from few doses,RET,0.076 µM
CC(C)N1CC(=O)N(C)c2cnc(Nc3cccc(S(=O)(=O)CCN4CCOCC4)c3)nc21 [BI00009348],potency estimated from few doses,"AAK1; compound concentrations: 100 nM and 1000 nM (sheet 'Samples'), CATDS: 7.4673370536537498E-2",0.662 µM
same,potency estimated from few doses,"BMP2K; compound concentrations: 100 nM and 1000 nM (sheet 'Samples'), CATDS: 7.1051362969771797E-2",0.736 µM
same,potency estimated from few doses,GSK3B; CATDS: 6.9045357407431895E-2,0.783 µM
same,potency estimated from few doses,NUAK1; CATDS: 5.8980010573034099E-2,1.14 µM
same,potency estimated from few doses,"Q6ZSR9; compound concentrations: 100 nM and 1000 nM (sheet 'Samples'), CATDS: 6.16877896582032E-2",1.02 µM
O=C1N=C(N[C@@H](CO)Cc2ccccc2)S/C1=C\c1ccc2ncccc2c1 [RO4509200-000],potency estimated from few doses,"AAK1; compound concentrations: 100 nM and 1000 nM (sheet 'Samples'), CATDS: 0.15010438596183701",0.551 µM
same,potency estimated from few doses,"BMP2K; compound concentrations: 100 nM and 1000 nM (sheet 'Samples'), CATDS: 0.102719601142922",1.46 µM
same,potency estimated from few doses,"CLK1; compound concentrations: 100 nM and 1000 nM (sheet 'Samples'), CATDS: 0.20013343303713499",0.329 µM
same,potency estimated from few doses,"CLK4; compound concentrations: 100 nM and 1000 nM (sheet 'Samples'), CATDS: 0.162916549975684",0.47 µM
same,potency estimated from few doses,"Q6ZSR9; compound concentrations: 100 nM and 1000 nM (sheet 'Samples'), CATDS: 0.142532878113064",0.613 µM
COc1cc2ncn(-c3cc(OCc4ccccc4S(C)(=O)=O)c(C#N)s3)c2cc1OC [GSK319347A],potency estimated from few doses,"AAK1; compound concentrations: 100 nM and 1000 nM (sheet 'Samples'), CATDS: 0.12685242970353799",0.621 µM
same,potency estimated from few doses,"BMP2K; compound concentrations: 100 nM and 1000 nM (sheet 'Samples'), CATDS: 0.286498522791794",0.177 µM
same,potency estimated from few doses,FLT4; CATDS: 8.0295198966638101E-2,1.72 µM
same,potency estimated from few doses,GAK; CATDS: 8.54645100662135E-2,1.45 µM
same,potency estimated from few doses,"Q6ZSR9; compound concentrations: 100 nM and 1000 nM (sheet 'Samples'), CATDS: 0.124049531101547",0.647 µM
Cl.Cl.NC[C@H](CC1CCCCC1)NC(=O)c1ccc(-c2ccnc3[nH]ccc23)s1.NC[C@H](CC1CCCCC1)NC(=O)c1ccc(-c2ccnc3[nH]ccc23)s1 [GSK1581428A],potency estimated from few doses,AAK1; [1],0.0545 µM
same,potency estimated from few doses,PKN1,0.538 µM
same,potency estimated from few doses,Q6ZSR9; [1],0.0627 µM
